The whole screen tested about 350,000 compounds, of which about 31,000 (8.9%) were called active. About 15% were inconclusive and are not listed. Shown is part of a subset that was picked to be rich in actives. Where a call stands in place of a potency, no number is given. Values without a mark were called inactive. The call rests on the fitted dose curve; in most records, active means well fitted inhibition curve with a large enough effect; inconclusive means small, poorly fitted or top-dose-only effect; inactive means no such curve, though single readings can be large or run the other way.
Potency means the concentration at half of the fitted maximal effect.

Sequence of Histone-lysine N-methyltransferase EHMT2 (Homo sapiens) (Q96KQ7 913-1193 limits assumed): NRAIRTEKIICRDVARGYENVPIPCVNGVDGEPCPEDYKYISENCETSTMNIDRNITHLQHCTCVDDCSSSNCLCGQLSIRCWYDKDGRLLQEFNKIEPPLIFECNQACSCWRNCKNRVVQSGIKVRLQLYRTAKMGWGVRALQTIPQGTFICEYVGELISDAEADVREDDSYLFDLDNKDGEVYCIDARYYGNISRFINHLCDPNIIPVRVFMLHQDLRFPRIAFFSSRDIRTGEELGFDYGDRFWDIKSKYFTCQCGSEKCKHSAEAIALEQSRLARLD

This experiment addresses Histone-lysine N-methyltransferase EHMT2 (Homo sapiens) (UniProt Q96KQ7). The experiment can be described thus: qHTS Assay for Inhibitors of Histone Lysine Methyltransferase G9a. Further: nearly all actives have a fitted effect of over 75% in size. The settings on record: G9a H3K9 monomethylation, AlphaScreen, 2 h; series mostly up to 59 µM. The text has this: Methylated lysines, on the N-terminal tails of histone proteins serve as epigenetic markers to recruit factors that can then modify local chromatin structure to lead to functional consequences. G9a and other members of the SUV39 family of the SET domain-containing superfamily of histone lysine methyltransferases (HMT) have been identified to specifically methylate Lys9 of histone H3 (H3K9). G9a catalyzes the mono- and di-methylation of H3K9 in mammalian euchromatic regions, where the resulting H3K9me2 is indicative of transcriptional repression. […] The inhibition of G9a will result in transcriptional activation and work synergistically with DNA methyltransferase and histone deacetylase inhibitors, to kill cancer cells. This qHTS assay for identification of G9a inhibitors is a chemiluminescence based AlphaScreen (PerkinElmer). Methylation of biotinylated-histone peptide is measured through specific antibody-based detection, in conjunction with streptavidin-coated donor and anti-IgG antibody-coated acceptor beads. The method is particularly well suited for detection of inhibitors acting by the desired histone peptide competitive mechanism and is applicable to testing other HMTs. Although AlphaScreen has significant advantages with its utility in a variety of epigenetic target assays, the primary screening data provided in this deposition should be used with caution due to the prevalence of screening artifacts. An AlphaScreen counterscreen is highly recommended to be run against any putative actives to eliminate non specific artifacts. Alternatively, one can use other AlphaScreen assays in PubChem to filter out promiscuous hits. Quinn et al. A chemiluminescence-based method for identification of histone lysine methyltransferase inhibitors. Mol Biosyst 6(5): 782-8. 2010. PMID: 20567762 [2] Baell,Holloway. New substructure filters for removal of pan assay interference compounds (PAINS) from screening libraries and for their exclusion in bioassays. J Med Chem. 53(7):2719-40. 2010. PMID: 20131845 NIH Molecular Libraries Probe Production Network [MLPCN] NIH Chemical Genomics Center [NCGC] Structural Genomics Consortium (SGC) NIH Grant: 5U54 MH084681-02
To each well of a 1,536w plate, 2ul of HMT enzyme (final 20nM) were added, using a nanoliter dispenser. The G9a- and GLP-inhibitor BIX-01294 (CID: 25150857) are used as an intraplate control, with a 16-point titration in duplicate. A Kalypsys pin-tool transferred 23nl of library compound solution in DMSO to each well. Following a 15 min incubation of enzyme with compounds at room temperature, 1ul mixture of b-H3K9 peptide substrate (final 500nM) and SAM cofactor (final 20uM) were added. Reactions were allowed to proceed at room temperature for 2 hours. Methylated b-H3K9 peptide product was detected with 0.5 ug/mL rabbit polyclonal anti-monomethyl histone H3K9 antibody (Abcam Inc., Cambridge, MA) and 20 ug/mL each streptavidin-coated donor and anti-rabbit IgG acceptor AlphaScreen beads. Antibody and beads were added in a 1ul dispense, for a final volume of 4ul, and plates were incubated, protected from the light, for 10 min at room temperature. Microplates were then read on an EnVision multilabel plate reader using the 1,536 plate HTS AlphaScreen aperture (excitation time 80 ms, measurement time 240 ms).
Regarding `Cc1cc(NC(=O)C2CCC(CNS(=O)(=O)c3ccc(Br)s3)CC2)ccc1Br` (stereo not drawn), the Potency entry was “inactive”.
Regarding `COc1cccc2cc(C(N)=O)/c(=N\NC(=O)c3ccccc3)oc12`, the Potency entry is “inactive”.
On to `COc1cc(NS(=O)(=O)c2ccc(NC(=O)c3ccc([N+](=O)[O-])cc3)cc2)ncn1`, for which the Potency result is “inactive”.
In the case of `COc1ccccc1NC(=O)C1CCCN1S(=O)(=O)c1ccc(Cl)cc1` (stereo not drawn), the Potency result was “inactive”.
With `COc1cccc2sc(Nc3nc(C)c(C(C)=O)s3)nc12`, the Potency entry was “inactive”.
Regarding `Cc1cccc(C)c1NC(=O)C1(C)c2cccc[n+]2CC(=O)N1Cc1cccs1` (stereo not drawn), the Potency was 14.1 µM (active).
Take `CSc1ccccc1OCc1cc(C(=O)N(C)CCc2c(C)n[nH]c2C)no1`: the activity, negative = inhibition is 43.1% [at 0.0925 µM].
Take `COCCNC(=O)CCCN1C(=O)c2ccccc2Sc2ncccc21`: the Potency result was “inactive”.
In the case of `Cc1ccccc1NC(=O)Cn1cc(C(=O)c2cccs2)c2ccccc21`, the Potency entry was “inactive”.
Turning to `CCOC(=O)CSc1nccc(N(C)C)c1C#N`, the Potency result was “inactive”.
Still for that read-out and setting: the same measure for `Cc1ccc(-n2ncc3c2CC(C)(C)CC3NC(=O)CCc2cnn(C)c2)cc1` (stereo not drawn): “inactive”; for `Cc1cc(C)c(NC(=O)CSc2nc3nccnc3c(=O)n2CCc2c[nH]c3ccccc23)c(C)c1`: “inactive”; for `COc1cccc2cc(-c3nc(Cl)c4c5c(sc4n3)CC(C)CC5)c(=O)oc12` (stereo not drawn): “inactive”.
Take `O=C(NCc1cccnc1)c1cc(S(=O)(=O)N2CCOCC2)c(Cl)cc1Cl`: the activity, negative = inhibition is -2.17% [at 2.33 µM].
As to `COc1ccc(C)cc1NC(=O)CSc1ccc(Cl)cc1`, the Potency entry is “inactive”.
For `CCc1ccc(S(=O)(=O)Nc2cc3c(cc2N2CCCCC2)n(C)c(=O)c(=O)n3C)cc1`, the Potency was 44.7 µM (active).
`COc1cn(CC(=O)Nc2cccc(C)c2C)c(CN2CCCCC2)cc1=O`: the Potency entry was “inactive”.
For the compound `O=C(NCc1ccco1)c1sc2cccc(F)c2c1Cl`, the Potency is 8.91 µM (active).
For the compound `COc1ccc(C2=NN(C(=O)CSc3nnnn3C)C(c3ccco3)C2)cc1` (stereo not drawn), the Potency entry is “inactive”.
As for `CCSc1nsc(NC(=O)Nc2ccccc2OC)n1`, the Potency result is “inactive”.
On the same count and under the same terms, in the case of `CCn1cc(C(=O)N2CC=C(c3ccccc3)CC2)c(=O)c2ccc(C)nc21` it was 79.4 µM (active).
`CCOc1ccc(CCNC(=O)CSc2cc(=O)n(C)c3ccc(Cl)cc23)cc1OCC`: the Potency result was “inactive”.
With `Cc1ccccc1-c1nc(SCC(=O)N(C)c2ccccc2)c2c(=O)n(C)c(=O)n(C)c2n1`, the Potency result is “inactive”.
Take `Cc1cccc(NC(=S)N2CCC(c3nc4ccccc4s3)CC2)c1`: the activity, negative = inhibition is 30.9% [at 0.501 µM].
`COc1ccc(NCc2nnc(SCc3ccccc3)n2-c2ccc(OC)cc2)cc1`: the Potency was 50.1 µM (active).
Turning to `Cc1ccc(Cl)cc1NC(=O)CCC(=O)N1CC(C)Sc2ccccc21` (stereo not drawn), the Potency result is “inactive”.
With `CCOc1ccc(S(=O)(=O)Nc2cccc(C(=O)NCC3(N4CCCCC4)CCCCC3)c2)cc1`, the activity, negative = inhibition is 19.1% [at 0.501 µM].
Turning to `CCOc1ccccc1-n1c(SCC(=O)NCc2ccco2)nnc1-c1ccncc1`, the Potency result was “inactive”.
Regarding `Cc1cc(C)c2nc(-c3cccnc3)cc(C(=O)Nc3ccc(S(=O)(=O)Nc4onc(C)c4C)cc3)c2c1`, the Potency was 50.1 µM (active).
On to `COc1cccc(C(=O)Nc2ccc(-c3cc(C(F)(F)F)nn3-c3ccccc3)cc2)c1`, for which the Potency entry was “inactive”.
In the case of `Cc1csc(Nc2ccc(Cl)cc2)[n+]1-c1ccc(Cl)cc1`, the Potency was 20 µM (active).
As for `Cc1oc2ncnc(N3CCOCC3)c2c1C(=O)NCCc1ccccc1`, the Potency result was “inactive”.
Turning to `COc1cc(OC)nc(NC(=O)CCl)n1`, the Potency entry is “inactive”.
As to `COc1ccc(OC)c(CCNC(=O)CCCn2c(=O)c3cccn3c3cccnc32)c1`, the Potency entry is “inactive”.
In the case of `O=C1CN(C(=O)Nc2ccccc2C(F)(F)F)C(c2ccccc2)c2c(sc3c2CCCC3)N1` (stereo not drawn), the Potency entry is “inactive”.
For the compound `COC(=O)c1sccc1S(=O)(=O)N(CC(=O)Nc1ccc(C)c(F)c1)c1ccc(C)c(C)c1`, the Potency entry was “inactive”.
Consider `Cc1ccc(S(=O)(=O)N2CCN(C(=O)CSc3cc(C)ccc3C)CC2)c(C)c1`, for which the Potency result is “inactive”.
Take `Cc1cc(C)nc(NS(=O)(=O)c2ccc(N/C=C\C(=O)c3cccs3)cc2)n1`: the Potency was 50.1 µM (active).
For the compound `CN(C)CCN(Cc1ccccc1)S(=O)(=O)c1csc(C(N)=O)c1`, the Potency entry was “inactive”.
Regarding `O=C(CN1C(=O)COc2ccc(Cl)cc21)Nc1ccc(N2CCOCC2)cc1`, the Potency result is “inactive”.
Take `CCN(CC)c1ccc(NC(=O)c2ccc(Cl)nc2)cc1`: the Potency was 10 µM (active).
Consider `O=C(COC(=O)Cn1cnc2ccccc2c1=O)NCC12CC3CC(CC(C3)C1)C2`, for which the Potency entry is “inactive”.
As to `CCC(C)(C)n1nnnc1C(c1ccccc1OC)N1CCSCC1` (stereo not drawn), the Potency entry was “inactive”.
`O=C(CNc1cccc(S(=O)(=O)N2CCCCC2)c1)Nc1ccccc1F`: the activity, negative = inhibition was 14.7% [at 12.7 µM].
With `COc1ccc(-c2cc(C(=O)NCc3cc(OC)c(OC)c(OC)c3)[nH]n2)cc1`, the Potency entry is “inactive”.
On to `Brc1ccccc1C1N=C(c2ccccc2)NO1` (stereo not drawn), for which the Potency is 50.1 µM (active).
Same read-out and setting: in the case of `O=C(c1ccncc1)N1CCN(S(=O)(=O)c2cccc([N+](=O)[O-])c2)CC1` it was “inactive”.
Consider `O=C(OCC(=O)c1c[nH]c2ccccc12)c1cccc(O)c1`, for which the Potency entry is “inactive”.
